Experimental findings from the supplement of paper PMC11417369 are described below.

± gives the standard deviation of the averaged measurements. Whole data set: some 25,000 sequences, median “ln(normalized median fluorescence intensity)” near 7.9, cut for the highest 2% near 11. Many of the other results were omitted from the sample, so the highest values are more common in it than they were.

The test system of this assay is PfAP2-I AP2 domain 3 (GST-tagged). Put plainly: gcPBM binding intensity (ln(normalized median fluorescence intensity)); higher = stronger DNA binding. The essentials:
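An Agilent 4 × 180k array carrying primer-extended double-stranded 36-bp intergenic genomic probes and negative controls received GST-tagged P. falciparum DNA-binding domains expressed in E. coli, about 25 μg on average, for 1 h. The binding buffer contained 1× PBS, 1% milk, 0.2 mg/ml BSA, 0.5% salmon testes DNA and 0.03% Triton X-100. Binding intensity is the top Masliner-normalised natural-log median intensity across replicate spots of either probe orientation, read after Alexa488 anti-GST antibody staining and a 488 nm scan.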
Regarding “AATAGTCGTGTGCATACACACCTTAACTATAATATA [CACACA_site6636]”, the “gcPBM binding intensity (ln)” value was 8.83 ± 0.2. The result for “TATCATCTTAATATCGTGCACATTTATAGAACGAAA [GTGCAC_site9992]” reads 11 ± 0.12; that for TTTTTTGTTATGCGGGTGCATATAATAATGTGATGA, 10.9 ± 0.89; that for “TTAATTAAATATAGGGGTACATATTATATATGTTTT [XGTACX_site3677]”, 7.76 ± 0.42. “TTTAACTTTTATATAACACACATATTGTAATTATGT [CACACA_site6486]”: the “gcPBM binding intensity (ln)” value worked out at 7.92 ± 0.33. For “AATATAAATAAAAACACACACAATGGTACATATATA [CACACA_site3671]”, the “gcPBM binding intensity (ln)” value was 7.84 ± 0.54. In the case of “TCACCATATAAACGTGCACACTACAAAAATATATAA [CACACA_site5413]”, the “gcPBM binding intensity (ln)” value came to 11 ± 0.24.

Consider “TATATAATATATATAGTGCATAAGTTCAAAAGAATA [GTGCAC_site9805]”, for which the “gcPBM binding intensity (ln)” value came to 9.95 ± 0.16. In the case of “GAAAATATAAAAAAAAGTACATTTTCTCTAAATATA [XGTACX_site2441]” it was 7.57 ± 0.35; in that of “CTTATATATACGTGCACACATATATATAAGATATAT [CACACA_site1752]”, 11.03 ± 0.11. The result for “ATTACCAACAGATCTTGTACATATTAAAGCATCTTA [XGTACX_site2361]” reads 7.84 ± 0.57; that for “AAGTGCATATTATTCACACATAATAATTGTATACCT [CACACA_site5965]”, 10.3 ± 0.47. The result for “CATTATAAAAAATAAAAAAGAAATAATTGTATATGC [CACACA_negctrl_site478]” reads 7.77 ± 0.68; that for “TTTTTTTTTTTTTTTGCACACTTAAATTTGGTGGGG [CACACA_site2344]”, 9.89 ± 0.19; that for ATATATATATAATAAGTGCAAAAAAAAGAAAAAAAT, 10.18 ± 0.035. “TTTTGTTATAAATAATGTACATATTTATTTAAAATT [XGTACX_site6610]”: the “gcPBM binding intensity (ln)” value came to 7.69 ± 0.38. For the sequence “TAATTTTATATTAAAAGTACATAATAAAAACTATAA [XGTACX_site8779]”, the “gcPBM binding intensity (ln)” value is 7.79 ± 0.22.

Turning to “TATAATTATTTTTTTCTAAATATTATAAGGTATTCA [GTGCAC_negctrl_site205]”, the “gcPBM binding intensity (ln)” value was determined as 7.18 ± 0.33.

Turning to “CTTGTGCTTTATAGGGTGCACATTTTGTTTTGGTAA [GTGCAC_site9899]”, the “gcPBM binding intensity (ln)” value was found to be 11 ± 0.46. The result for “AAAAAAAAAAATATAACACACAAAAAATTGTATCGA [CACACA_site1144]” reads 7.53 ± 0.26. In the case of “AGAAGAAAAGTAAAAAGTACATTATTCATGGCCTAT [XGTACX_site5601]” it was 7.46 ± 0.7; in that of “AGATATAATAAATATACACACATATATATATATATA [CACACA_site962]”, 9.2 ± 0.76. The result for “AAAAAAGACCATGTTAGTACATAAGATTTTTTTCAT [XGTACX_site4298]” reads 7.53 ± 0.57; that for TAAATCATTTATTAAGTGCAATATTCTTTTTGAGAT, 10.3 ± 0.28.

For “AAAAAAAGTTGATACTGTACTCGTGCATTATGAATA [XGTACX_site5558]”, the “gcPBM binding intensity (ln)” value stood at 11.3 ± 0.57. As for “AATAGCAATTTGGGGTGTACACACACCTTATTTAAA [XGTACX_site2234]”, the “gcPBM binding intensity (ln)” value was 8.04 ± 0.23. Consider “TATGCAATAAAATATACACACAATATACTTATATAT [CACACA_site7691]”, for which the “gcPBM binding intensity (ln)” value was 7.87 ± 0.4. With “AAGAAATTTATTTATTGTACAATATATAATTTGTTT [XGTACX_site2478]”, the “gcPBM binding intensity (ln)” value is 7.59 ± 0.38. The result for “ATTTTTAATTTTTTCACACATATATTTAAAATAAAA [CACACA_site4799]” reads 7.94 ± 0.49; that for “ACACGTTTATATAAAAAATTAAAATTTTTCTTATTT [CACACA_negctrl_site1523]”, 7.95 ± 0.32; that for “TTTTATTTCTTTGCACCATTTTAAATACAAACAAAT [CACACA_negctrl_site1553]”, 11.1 ± 0.79.

As for “TTTTTTATTCATGTAACACACATTTAATTATGAATT [CACACA_site2706]”, the “gcPBM binding intensity (ln)” value was found to be 7.98 ± 0.58. The result for “TTTGTATTAAAAAAAAAAAAAAAAAAAATGAATAAA [TGCATGCA_negctrl_site292]” reads 7.34 ± 0.41. In the case of “AGAAACCTTGTTAGTTAGCATATATATATATATATA [CACACA_negctrl_site372]” it was 9.46 ± 0.46; in that of “TTTTTAAAATATTTAACACACAATTTTAATGCATAA [CACACA_site6036]”, 8.8 ± 0.11; in that of “ATTATGAATTTAAGACGTACAAAAAATTTTTATTCA [XGTACX_site5682]”, 7.8 ± 0.31.

In the case of “AAAAAAAAAAAAAAGGTGCATACTTTGAATTAATAT [GTGCAC_site9401]”, the “gcPBM binding intensity (ln)” value was 9.87 ± 0.17. As for “TATATATATATATTCACACATAAATATATGCACCCA [CACACA_site4263]”, the “gcPBM binding intensity (ln)” value came to 11.1 ± 0.68. Consider ATTTATATTAAAAGTGTGCACTTTTTTTTTTTTTTT, for which the “gcPBM binding intensity (ln)” value was determined as 9.77 ± 0.085. With “TTTTTTTTTTTTTTTGTGCACAATATAATTTTTAAT [GTGCAC_site9747]”, the “gcPBM binding intensity (ln)” value is 10.9 ± 0.52. The result for “TATAATTATATTTGGAGTACAAATTTTTTTTTTTTT [XGTACX_site7494]” reads 7.765 ± 0.007; that for “TTTTTCTTTTTTTGTTGTACATTTTGTAATATTTAC [XGTACX_site4102]”, 7.9 ± 0.59; that for “TAAAATAATTTATGCATACACACATATATATATATA [CACACA_site4021]”, 9.49 ± 0.26. In the case of “AAAATTATAATAATATGTACTTAAAAAATTTATATA [XGTACX_site632]” it was 7.54 ± 0.2. The result for “ATAAAAATAAAAAGTGTGCACACAAAAATATATATA [GTGCAC_site9931]” reads 9.96 ± 0.33; that for “ATTTTCTTTCTATGCACACGCACGTATTTGCACCCA [CACACA_site3350]”, 11.5 ± 0.39. For the sequence ATTATCAATATGAAGGTGCATTTAAATAATATTTAC, the “gcPBM binding intensity (ln)” value is 11.3 ± 0.7. For “AAGTATTTTTTTACATGTACATATATATATATATAT [XGTACX_site5065]”, the “gcPBM binding intensity (ln)” value worked out at 9.4 ± 0.56. The result for “AAAAAAAAAAAAAAAACACACAAACAAATGAATAAA [CACACA_site5769]” reads 8.76 ± 0.66. For “ATTATTCATTTATGTAGTACATTTTAATACATTTAA [XGTACX_site3599]”, the “gcPBM binding intensity (ln)” value was determined as 7.75 ± 0.6. With “ATATTATTATAAACTTCACACATTTTATGGGTTTTT [CACACA_site4631]”, the “gcPBM binding intensity (ln)” value amounted to 7.49 ± 0.61. In the case of “TTCTGACCAATGCTATAAAATAATACAAAAGAAAAA [GTGCAC_negctrl_site3]” it was 7.83 ± 0.35; in that of “ATATGTAGATGATATTATTACTTTTCAAAAATTCAA [CACACA_negctrl_site933]”, 7.58 ± 0.39. Turning to “TTTATTTGGACATATACACACTTAAATATGTTTATT [CACACA_site6021]”, the “gcPBM binding intensity (ln)” value is 7.59 ± 0.47. Take “AAAATATAATATAATGCACACATAAAACAAAAAAAA [CACACA_site8989]”: the “gcPBM binding intensity (ln)” value was determined as 10.7 ± 0.67. For the sequence “AAAGTATATAGGATACGTACATACATAAATAAATAA [XGTACX_site8216]”, the “gcPBM binding intensity (ln)” value is 7.84 ± 0.73.

On to “ATGAAATATGCACAGTGTACTTTTATGAGGAACATA [XGTACX_site426]”, for which the “gcPBM binding intensity (ln)” value turned out to be 9.045 ± 0.064.

Regarding AAATGAATATTCATAGTGCAATATATAAATGAAAAT, the “gcPBM binding intensity (ln)” value is 11 ± 0.38.

In the case of TAATTATTCTATTAAGTGCATATATTTTTAAAAAGA, the “gcPBM binding intensity (ln)” value was 9.89 ± 0.3.

On to “ATTTATATGCACCATTGTACGTTTTATAAAGTTTGG [XGTACX_site3755]”, for which the “gcPBM binding intensity (ln)” value stood at 11.6 ± 0.83. The result for “AAAAAAAAAAAAAAAACACACATAAATAGCTCAAAT [CACACA_site3973]” reads 8.78 ± 0.49. The result for “TTTTCTTTTTCCAAAAGTACGTAATTTAAACATTTT [XGTACX_site2066]” reads 7.83 ± 0.43; that for ATATATATAACAAAAGTGCATTAAGGGGATGCTATA, 11.5 ± 0.26.

On to ATTACACATATAGTAGTGCAATAACTCCAAAAAAAA, for which the “gcPBM binding intensity (ln)” value worked out at 11.4 ± 0.6. Regarding “AGTATTATATTTGTATGTACGTAGTAATATATAAAA [XGTACX_site528]”, the “gcPBM binding intensity (ln)” value is 7.86 ± 0.6. Regarding “TATTATAATAAAATATGTACACACATACACACATAT [XGTACX_site2360]”, the “gcPBM binding intensity (ln)” value was found to be 7.98 ± 0.41. In the case of “ATATATATATATAATGCACACATTATGAATTATGTA [CACACA_site3384]” it was 11.3 ± 0.26.
